# Experimental data reported in PubChem BioAssay AID504913 (The Scripps Research Institute Molecular Screening Center, 2011).
# The other results are listed elsewhere or left out. A number with no mark means an inactive call. Rule as the data show it: active = activation above about 18%; inactive = the rest.
# Assay: OPRM1-OPRD1 heterodimerization promoters, counter-screen for HTR5A agonist project, cell-based, luminescence (AID 504913)
# Details: U2OS counter-screen cells, complementation luminescence, 3 h; at 9.3 µM; active compounds read high
structure (smiles),measurement,value
CCCCCCCCCCCCn1ccc(=N)cc1,activation,2.92%
